We go through 38 molecules from PubChem BioAssay (NCI).

The panel holds about 83,000 compounds, 20% with a hit somewhere; the sample as a whole holds those more often.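 Single-concentration screen, 48 h exposure, 96-well plates. Endpoint: percent growth. Below 10 = active.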 A number with no mark means an inactive call. The source made the active and inactive calls.

For this assay, the system named is SF-268 CNS. The experiment in a line: NCI-60 one-dose screen, 48 h (100 = growth as untreated, 0 = no growth, -100 = all killed). The following applies: 10 µM unless noted.
As for `O=C(Nc1ccc2c(ccn2Cc2ccccn2)c1)c1ccnnc1`, the growth was 81.9%.

Consider `N#C/C(=C\c1ccc(-c2ccc(Cl)cc2Cl)o1)c1ccc(F)cc1`, for which the growth was 92.3%.

On to `COc1ccc(/C(N)=N/C(N)=N/c2nc3ccccc3s2)cc1`, for which the growth was 78.9%.

Take `Nc1nc(-c2cccc([N+](=O)[O-])c2)c(N=Nc2ccccc2)s1`: the growth was 66.4%.

Turning to `CNC(=O)c1cc(Oc2ccc3nc(NC(=O)c4cc(N5CCOCC5)cc(C(F)(F)F)c4)sc3c2)ccn1`, the growth was 86%.

In the case of `C=C(C)[C@@H]1CC[C@]2(COP(=O)(OCC)OCC)CC[C@]3(C)[C@H](CC[C@@H]4[C@@]5(C)CCCNC(C)(C)[C@@H]5CC[C@]43C)[C@@H]12`, the growth was 50.1%.

Consider `CCCn1cnc2c(c1=N)C(c1ccc(F)cc1)c1sc3c(CC)cccc3c1O2` (stereo not drawn), for which the growth is 18.8%.

Turning to `CC1(C)[C@@H](O)CC[C@]2(C)[C@H]3CC[C@@H]4[C@H]5[C@H](C(=O)/C=C\c6ccc([N+](=O)[O-])cc6)CC[C@]5(O)CC[C@@]4(C)[C@]3(C)CC[C@@H]12`, the growth was 63.9%.

For the molecule `c1cc(-c2nc3ccc4[nH]ncc4c3c3c2CCCC3)[nH]n1`, the growth was 71.4%.

As to `O=C(CSc1nc2ccccc2c(=O)n1-c1ccccc1)Nc1ccc(-c2nc3ccc([N+](=O)[O-])cc3[nH]2)cc1`, the growth is 76.2%.

Take `C[C@@H](Nc1ncnc2ccc(-c3cnc(Cl)c(NS(C)(=O)=O)c3)cc12)c1ccccc1`: the growth is 42.5%.

`CC(=O)Nc1cccc(Nc2nc(N[C@H](C)c3ccccc3)c3ccccc3n2)c1`: the growth was 62.9%.

Consider `COc1cc(-c2nn(C(C)(C)C)cc2-c2ccnc(NCCCNS(=O)(=O)c3cccc(F)c3)n2)ccc1Cl`, for which the growth is 56.7%.

As to `Cc1ccc2c(c1)C(=O)/C(=C/c1cccc(F)c1)S2`, the growth is 101%.

In the case of `CCCC(=O)NC(c1cccnc1)c1cc(C(C)(C)C)c2cccnc2c1O` (stereo not drawn), the growth was 24.2%.

For `CCN(CC)CCn1c2ccc(O)cc2c2sc3cc(OC)ccc3c(=O)c21`, the growth is 48.1%.

In the case of `Cn1cc(-c2nc(N)nnc2-c2c[nH]c3ccccc23)c2cc(Br)ccc21`, the growth is 39.6%.

Take `C=C(C)[C@@H]1CC[C@]2(COCCCNCCC#N)CC[C@]3(C)[C@H](CC[C@@H]4[C@@]5(C)CC[C@H](OCCCNCCC#N)C(C)(C)[C@@H]5CC[C@]43C)[C@@H]12`: the growth was 55.6%.

As to `CCNC(=O)N1CCc2cc(OC)c(OCCc3ccc(OC)c(N)c3)cc2C1c1ccc(C)cc1C` (stereo not drawn), the growth is 26.1%.

For `CC1(C)CC[C@]2(C(=O)N3CCOCC3)CC[C@]3(C)C(=CC[C@@H]4[C@@]5(C)C/C(=C/c6ccccn6)C(=O)C(C)(C)[C@@H]5CC[C@]43C)[C@@H]2C1`, the growth was 59.6%.

For `O=C(Nc1nc2ccc([N+](=O)[O-])cc2s1)Nc1ccccc1Br`, the growth was 38.3%.

`CC1=N[C@@H]2CN(C(=O)OC(C)(C)C)C[C@@H]2n2c1cc1ccccc1c2=O`: the growth was 99.5%.

For the molecule `Cc1[nH]c(C(=O)Nc2ccccc2OCc2cccc(C(=O)N3CCC[C@@H](N)C3)c2)c(Cl)c1Cl`, the growth is -66.9% (active).

As for `Cc1cc(-c2ccc(Cl)cc2)n(Cc2nnc(SCC(=O)Nc3ccc(S(N)(=O)=O)cc3)n2-c2ccc([N+](=O)[O-])cc2)n1`, the growth is 95.6%.

As for `Cc1c(F)cc(C(N)=O)cc1NCC(=O)Nc1ccc([N+](=O)[O-])cc1`, the growth was 81.2%.

Regarding `COc1cc(-c2ccc3ncnc(NCc4ccccc4)c3c2)cnc1OC`, the growth is 46.5%.

As for `CCNC(=O)N1CCc2cc(OC)c(OCCc3ccc(OC)c(N)c3)cc2C1c1cc(C)c(C)cc1C` (stereo not drawn), the growth was 40.7%.

With `O=C1[C@H]2Cc3c([nH]c4ccccc34)[C@@H](c3ccc(Br)cc3)N2C(=O)CN1C1CCN(CC2CCCCC2)CC1`, the growth was 22.2%.

On to `COC(=O)c1ccc(NC2=C/C(=N/S(=O)(=O)c3ccc(C(=O)O)cc3)c3ccccc3C2=O)cc1`, for which the growth is 37.7%.

For the molecule `COc1ccc(CCOc2cc3c(cc2OC)CCN(C(=O)NCc2cocn2)C3c2ccc(C)cc2C)cc1` (stereo not drawn), the growth is 21.2%.

Turning to `Cc1ccc(C(=O)NN2C(=O)/C(=C/C=C/c3ccco3)SC2=S)cc1`, the growth was 96.9%.

For the molecule `COc1ccc(/C=C/C(=O)c2cccc(NC(=O)CSc3nc4ccccc4c(=O)n3-c3ccccc3)c2)cc1OC`, the growth was 94.6%.

For `C[C@H]1c2[nH]c3ccccc3c2C[C@H]2C(=O)N(CCCCCCC(=O)NO)CC(=O)N21`, the growth was 90.1%.

For `C=CCOc1cccc(/C=C2\SC(=S)N(C3CC(=O)N(c4ccc(Br)cc4)C3=O)C2=O)c1` (stereo not drawn), the growth was 103%.

`CC(C)(C)c1ccc(-c2nnc(-c3nc4ccccc4nc3Cl)o2)cc1`: the growth was 42%.

Turning to `Nc1nc(-c2cccc([N+](=O)[O-])c2)c(N=Nc2ccc(Br)cc2)s1`, the growth is 26.2%.

`CCNC(=O)N1CCc2cc(OC)c(OCCc3ccc(OC)cc3)cc2C1c1ccc(OC)cc1C` (stereo not drawn): the growth is 34%.

On to `COc1ccc(-c2nc(C(Cl)Cl)nc3cc(-c4ccccc4)nn23)cc1`, for which the growth was 14.2%.
